# Laboratory results reported in paper PMC5700166.
# Biological target: T1, GST-Nv-NF-kB (Ser allele) (Nematostella vectensis, UniProt A7UNT2 2-411)
# T1 sequence: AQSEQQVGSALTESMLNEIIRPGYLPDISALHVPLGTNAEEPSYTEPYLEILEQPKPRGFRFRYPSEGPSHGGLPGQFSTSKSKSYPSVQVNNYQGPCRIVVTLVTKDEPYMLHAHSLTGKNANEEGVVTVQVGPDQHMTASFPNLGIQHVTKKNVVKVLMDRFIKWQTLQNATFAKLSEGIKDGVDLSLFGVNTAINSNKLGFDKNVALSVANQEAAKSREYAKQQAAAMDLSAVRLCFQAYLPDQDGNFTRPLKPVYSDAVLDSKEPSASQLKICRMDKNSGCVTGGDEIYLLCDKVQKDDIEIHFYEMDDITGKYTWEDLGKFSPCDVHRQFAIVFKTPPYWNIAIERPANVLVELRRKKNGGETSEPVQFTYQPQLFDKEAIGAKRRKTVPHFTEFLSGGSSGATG
# Experiment: protein-binding microarray (PBM); PBM: ~300 nM protein, 6 mM HEPES pH 7.8, 80 mM KCl, 0.5 mM EDTA, 0.5 mM EGTA, 6% glycerol, 35 ng/ul poly-dIdC, 1% milk, 1 h, room temperature; Ap Aiptasia and Nv Nematostella (sea anemones) / Co Capsaspora / Aq Amphimedon (sponge) / Dm Drosophila / Hu human; RHD is the Rel homology domain; high values mean tight binding
# Settings: dsDNA, one strand shown
row,Sequence,binding signal
1,CCGATTAACATCAGGGAAACCACTGATGTTAATCGGGTCTTGATTCGCTTGACGCTGCTG,4.02 z-score
2,CCGATTAACATCAGGTTTTTCCATGATGTTAATCGGGTCTTGATTCGCTTGACGCTGCTG,1.02 z-score
3,CCGATTAACATCAGGGGAAGGTATGATGTTAATCGGGTCTTGATTCGCTTGACGCTGCTG,5.76 z-score
4,CCGATTAACATCAATATACCCCCTGATGTTAATCGGGTCTTGATTCGCTTGACGCTGCTG,5.46 z-score
5,CCGATTAACATCAAGCATCCCCCTGATGTTAATCGGGTCTTGATTCGCTTGACGCTGCTG,5.87 z-score
6,CCGATTAACATCAGAAATTTACCTGATGTTAATCGGGTCTTGATTCGCTTGACGCTGCTG,4.13 z-score
7,CCGATTAACATCAAAAAAAGTACTGATGTTAATCGGGTCTTGATTCGCTTGACGCTGCTG,1.16 z-score
8,CCGATTAACATCAAATCGGGAAATGATGTTAATCGGGTCTTGATTCGCTTGACGCTGCTG,2.88 z-score
9,CCGATTAACATCAAGCGTTCCCCTGATGTTAATCGGGTCTTGATTCGCTTGACGCTGCTG,6.39 z-score
10,CCGATTAACATCACTGGGAATTCTGATGTTAATCGGGTCTTGATTCGCTTGACGCTGCTG,3 z-score
11,CCGATTAACATCAATTTCCCATATGATGTTAATCGGGTCTTGATTCGCTTGACGCTGCTG,3.63 z-score
12,CCGATTAACATCACAAAATTTCCTGATGTTAATCGGGTCTTGATTCGCTTGACGCTGCTG,1.16 z-score
13,CCGATTAACATCAGGCGAGTCCCTGATGTTAATCGGGTCTTGATTCGCTTGACGCTGCTG,2.72 z-score
14,CCGATTAACATCAGGGATTCTCATGATGTTAATCGGGTCTTGATTCGCTTGACGCTGCTG,1.71 z-score
